We go through 15 compounds from PubChem BioAssay.

Structures are written as SMILES. Activity calls are given as the source filed them.

Assay [1] is described as follows: compound effects on lung adenocarcinoma cell viability – A549, calcein-AM fluorescence, 48 h, basal, profiling panel (AID 1162). The settings on record: higher = more signal.
A short description of assay [2]: compound effects on differentiated 3T3-L1 adipocyte viability – cell-based, 3T3-L1 adipocytes, calcein-AM fluorescence, 48 h, basal, profiling panel (AID 1163). The settings on record: 3T3-L1 adipocytes viability, higher = more signal.
Assay [3] in a line: compound effects on hepatocellular carcinoma cell viability – HepG2, calcein-AM fluorescence, 48 h, basal, profiling panel (AID 1164). The settings on record: higher = more signal.
Assay [4] can be described thus: compound effects on multiple myeloma cell viability – MM1S, calcein-AM fluorescence, 48 h, basal, profiling panel (AID 1165). The conditions noted are these: higher = more signal.
The nature of assay [5]: calcein-AM signal in unstimulated myeloma cells – cell-based, calcein-AM fluorescence, 48 h, PK04 Diversity Set, profiling panel (AID 1166).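 Further: cells grown under basal conditions without added stimulus.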 The conditions noted are these: RPMI8226 myeloma viability, higher = more signal.
Assay [6] is described as follows: JC-1 mitochondrial signal, unstimulated HepG2 cells – cell-based, JC-1 fluorescence, 24 h, 100 nL compound, profiling panel (AID 1167). The conditions noted are these: HepG2 mitochondrial potential, higher = more signal.
Assay [7] in a line: JC-1 mitochondrial signal, unstimulated adipocytes – cell-based, JC-1 fluorescence, 3T3-L1 adipocytes, 24 h, 100 nL compound, profiling panel (AID 1168). The settings on record: JC-1 mitochondrial fluorescence, higher = more signal, called active from +8 up or from −8 down.
Assay [8] in a line: JC-1 mitochondrial signal, unstimulated myeloma cells – cell-based, JC-1 fluorescence, RPMI8226, 24 h, 100 nL compound, profiling panel (AID 1169). The conditions noted are these: JC-1 mitochondrial potential fluorescence, higher = more signal.
Assay [9] can be described thus: JC-1 mitochondrial signal, unstimulated MM1S myeloma – cell-based, JC-1 fluorescence, 24 h, 100 nL compound, profiling panel (AID 1170). The conditions noted are these: MM1S mitochondrial potential, higher = more signal.
A short description of assay [10]: resazurin metabolic signal in A549 cells – cell-based, resazurin fluorescence, 24 h, PK04 Diversity Set, profiling panel (AID 1171). The settings on record: A549 viability, higher = more signal, called active from +8 up or from −8 down.
Further: test concentration not given here.

In the case of `CN(C)C(=O)[C@]1(Cc2ccccc2CN=[N+]=[N-])N=C(c2ccc(OCCCO)cc2)O[C@@H]1c1ccccc1CN=[N+]=[N-]`, the z-score in assay [1] was -0.999; in [2] it was 1.59; in assay [3], 0.309; in [4], -2.26; in [5] it was -4.24; in [6] it was 0.644. The z-score in assay [7] was -0.735 (inactive); in assay [8], -1.13; in [9] it was -0.0198; in [10], 0.113 (inactive).
For `CN(C)C(=O)[C@@]1(Cc2ccccc2CN=[N+]=[N-])N=C(c2ccc(OCCCO)cc2)O[C@H]1c1ccccc1`, the z-score in assay [1] is -0.62; in assay [2], -0.476; in assay [3], -1.18; in assay [4], -3.03; in [5], -3.94; in assay [6] it was -0.807. Further, the z-score in assay [7] is -0.215 (inactive); in [8], -0.988; in [9] it was -2.52; in assay [10] it was -0.325 (inactive).
For the compound `CN1C(=O)C2C=CC(C(O)Cc3ccccc3)N(Nc3ccccc3)C2C1=O` (stereo not given), the z-score in [1] is 0.368; in assay [2], -1.33; in assay [3], 0.0486; in [4] it was -1.48; in assay [5], -0.618; in assay [6] it was -1.32. Further, the z-score in [7] was -1.06 (inactive); in [8] it was 0.0363; in [9] it was 0.155; in [10], -0.528 (inactive).
As for `C=CC[C@@]1(C(=O)NCc2ccccc2)N=C(c2ccc(OCCCO)cc2)O[C@@H]1c1ccccc1N=[N+]=[N-]`, the z-score is -0.586 in [1]; 0.117 in assay [2]; 0.317 in assay [3]; -1.48 in assay [4]; -1.26 in [5]; -0.827 in assay [6]. Moreover, the z-score was 0.693 (inactive) in [7], -1 in assay [8], -0.85 in [9] and -0.307 (inactive) in [10].
As to `C=C/C=C/[C@H]1C(=C)CN([C@@H](Cc2ccccc2)C(=O)OC)[C@@H]1[C@H](O)Cc1ccccc1`, the z-score in [1] is -0.0859; in assay [2], -0.178; in [3], -0.0232; in assay [4], -2.2; in assay [5], -1.52; in [6], -1.06. For the same compound, the z-score was -0.882 (inactive) in assay [7], -0.317 in assay [8], 0.165 in assay [9] and -0.138 (inactive) in assay [10].
Take `C[C@]1(C(=O)NC2CC2)c2ccccc2C(=O)N(Cc2cc(C(F)(F)F)cc(C(F)(F)F)c2)[C@H]1c1ccc(CO)cc1`: the z-score was 1.34 in assay [1]; 0.254 in [2]; 1.44 in assay [3]; 0.274 in assay [4]; 0.56 in [5]; 2.04 in [6]. For the same compound, the z-score in assay [7] is -0.0278 (inactive); in assay [8] it was -0.105; in assay [9], -0.262; in assay [10], 0.89 (inactive).
For the compound `CCCCCC1=C2CNC(CCC)(C(=O)OC)C=C2C(C)C1=O` (stereo not given), the z-score in [1] was -1.22; in [2] it was -0.388; in assay [3] it was 0.62; in assay [4], 0.0829; in assay [5], -0.282; in assay [6], -0.24. Further, the z-score in [7] is -0.283 (inactive); in [8], -0.18; in [9], -1.13; in [10], -0.606 (inactive).
In the case of `COC(=O)[C@@]1(Cc2ccc(F)cc2)[C@H]2c3cc(C(=O)N(C)C)n(Cc4ccc(S(C)(=O)=O)cc4)c3C[C@H]2CN1C(=O)c1ccccc1`, the z-score in assay [1] is -0.379; in assay [2], -0.631; in [3] it was 0.137; in [4] it was 0.373; in [5], -0.198; in [6], 3.32. In addition, the z-score in assay [7] is -0.224 (inactive); in assay [8], 0.059; in assay [9], 0.125; in [10] it was -0.46 (inactive).
Regarding `COc1ccc(C(O)C2C=CC3C(=O)N(C)C(=O)C3N2N2CCCCC2)c2ccccc12` (stereo not given), the z-score in assay [1] was -1.01; in assay [2], -1.14; in [3], -0.086; in assay [4], -0.142; in assay [5], 0.768; in assay [6], -0.874. In addition, the z-score in [7] was -1.08 (inactive); in assay [8], -0.0496; in [9], 0.028; in assay [10], -0.825 (inactive).
As to `COC(=O)[C@@]1(Cc2ccccc2)[C@H]2c3cc(C(=O)N4CCCC4)n(Cc4nc5ccccc5[nH]4)c3C[C@H]2CN1C(=O)c1ccccc1`, the z-score in [1] is -0.579; in [2], 0.887; in assay [3], -0.537; in assay [4] it was -2.39; in assay [5] it was -2.19; in assay [6], 1.73. Further, the z-score in assay [7] is -0.807 (inactive); in [8], -0.863; in assay [9], -0.81; in assay [10] it was -0.178 (inactive).
`CCN(CC)c1ccc(N2CC=CC34O[C@@H]5/C=C\CCCOC(=O)C5[C@H]3C(=O)N(CCO)[C@@H]4C2=O)cc1` (stereo not given in full): the z-score in assay [1] is 1.05; in assay [2] it was 0.327; in assay [3], 0.0797; in assay [4] it was 0.727; in assay [5], -0.509; in assay [6], -0.451. Further, the z-score is -0.381 (inactive) in assay [7], -0.814 in assay [8], -0.245 in assay [9] and -1.8 (inactive) in [10].
On to `CCCCC=C[C@@H](NC(=O)Oc1cccc(C(F)(F)F)c1)c1ccccc1`, for which the z-score was -1.12 in assay [1]; 0.26 in assay [2]; -0.568 in assay [3]; -1.8 in assay [4]; -3.36 in assay [5]; -1.63 in assay [6]. Also, the z-score in assay [7] is -0.585 (inactive); in assay [8], -0.799; in assay [9], -1.1; in [10] it was -0.665 (inactive).
On to `C[C@@]1([C@@H](NC(=O)c2ccccc2)c2ccc(-c3ccccc3)cc2)C[C@H]1C1CCCCC1`, for which the z-score in [1] was -1.35; in assay [2] it was -0.502; in assay [3] it was -0.687; in assay [4], -0.646; in assay [5], -1.28; in [6] it was -0.964. Also, the z-score is -1.22 (inactive) in assay [7], 0.318 in assay [8], -0.308 in assay [9] and -1.2 (inactive) in assay [10].
For `COc1cc2c(cc1OC)CN(C(=O)[C@H]1[C@@H]3C(=O)O[C@@H](c4ccccc4)[C@@H](c4ccccc4)N3[C@@H](c3ccc(O)cc3)[C@]13C(=O)Nc1ccc(C#CCNC(N)=O)cc13)CC2`, the z-score in assay [1] was -0.697; in [2] it was 0.448; in assay [3], 0.148; in assay [4], 0.703; in assay [5] it was 0.168; in assay [6] it was -1.31. The z-score was 0.635 (inactive) in [7], 0.22 in assay [8], -0.222 in assay [9] and -0.0437 (inactive) in assay [10].
On to `Cc1ccc(S[C@]2(C(=O)NCC(F)(F)F)CC(=O)N(C(C)C)[C@@H]2c2ccc(CO)cc2I)cc1`, for which the z-score in [1] is 0.553; in assay [2], 0.837; in assay [3], -0.0366; in assay [4], -2.2; in [5], -2.73; in [6], 0.409. Moreover, the z-score is -0.374 (inactive) in assay [7], -0.815 in assay [8], -1.12 in [9] and 0.683 (inactive) in assay [10].
